Compound activity as filed in PubChem.
MITF act – increases MITF-driven TRPM1 promoter luciferase signal; SK-MEL-5 TRPM1-promoter luciferase, 24 h; % of positive control, neutral wells = 0; activation, % at 12.5 µM; actives 0.75% (n = 300,000);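 active = mean activation of at least 80% with every replicate also reaching 80%; inconclusive = mean reaches 80% but some replicate falls short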;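 note: 0% = neutral control wells and 100% = parthenolide positive control wells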
Wnt bcat act – activators of Wnt/beta-catenin signaling; Wnt/beta-catenin reporter cell assay, activator, plate reader; activation, % at 9.35 µM; actives 1.2% (n = 300,000); AID 743398; in the data active = activation above about 30%, passing the limit was not always enough; inconclusive = no clear call, values can overlap the other calls;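 note: 0% = neutral control wells and 100% = positive control wells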
Rtt109 HAT inh – C. albicans Rtt109 histone acetyltransferase inhibition; purified Rtt109/Vps75, ThioGlo CoA-SH fluorescence, 4 h; Q5AAJ8; actives 0.16% (n = 330,000); inhibition, % at 34.9 µM;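 active = inhibition of at least 50% in every replicate; inconclusive = best replicate reaches 50% inhibition but some replicates fall short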
Target sequence (Q5AAJ8 whole entry, looked up): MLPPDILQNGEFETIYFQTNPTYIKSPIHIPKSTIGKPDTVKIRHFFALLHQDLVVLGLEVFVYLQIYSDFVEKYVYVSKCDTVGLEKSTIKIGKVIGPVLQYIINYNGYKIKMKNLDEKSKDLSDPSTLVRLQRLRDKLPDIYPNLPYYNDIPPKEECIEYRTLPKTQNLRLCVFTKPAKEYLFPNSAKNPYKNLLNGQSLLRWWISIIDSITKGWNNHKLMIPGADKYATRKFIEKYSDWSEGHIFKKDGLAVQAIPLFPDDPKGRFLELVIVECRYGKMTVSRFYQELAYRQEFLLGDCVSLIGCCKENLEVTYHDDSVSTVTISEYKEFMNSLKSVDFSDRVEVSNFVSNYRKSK
Statin myotox sup – protects C2C12 myotubes from simvastatin toxicity; actives 0.78% (n = 330,000); ATP luminescence, 48 h; scaled: DMSO 0, geranylgeraniol control 100; AID 602340; rescue of ATP level, % at 7.49 µM;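 active = mean ATP rescue above about 67%, or every replicate alone reaching that limit, limit read from the data, passing the limit was not always enough; inconclusive = no clear call, values can overlap the other calls; inactive = mean under the limit and some replicate under it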;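 note: myotubes were challenged with 10 µM simvastatin during compound exposure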
esBAF inh – inhibitors of esBAF chromatin remodeling in mouse ES cells. Bmi1-luciferase knock-in reporter, 24 h; 100% = twice the neutral-well signal. reporter increase, % at 12.5 µM. actives 2% (n = 350,000). AID 602393; in the data active = activation above about 40%; inconclusive = no clear call, values can overlap the other calls;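 note: 0% = median of the plate's neutral control wells and 100% = double that signal; a rise in the Bmi1 reporter signal indicates esBAF inhibition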
* = called active by the depositor; ? = inconclusive; · = no result shown. This is a sample that favours compounds with a hit; in the whole collection about 3.1% have one here.

SMILES | MITF act | Wnt bcat act | Rtt109 HAT inh | Statin myotox sup | esBAF inh
CCCc1cc(C(=O)Nc2cc(Br)ccc2O)no1 | · | 15 | 6 | 5 | 57*
O=c1c2ccccc2sc2ccc(Cl)cc12 | 52 | · | -8 | · | ·
O=C(C1CCOCC1)N1C[C@@H]2[C@H](c3ccccc31)[C@H](CO)N2Cc1ccccc1 | · | · | · | 15 | 4
O=[N+]([O-])c1ccccc1/C=N/Nc1nccnc1Cl | 48 | 13 | -11 | 112* | ?
COc1ccc(C(=O)c2c3ccccc3[n+]([O-])n2CCCN)cc1 | 3 | -3 | -15 | 0 | 29
Cc1cc(C)c(C)c(S(=O)(=O)NCC(=O)N2CCCC2)c1C | -10 | -4 | -2 | 115* | -3
COc1cccc(C(=O)Nc2ccc3c(c2)C(=O)N(C)[C@H]2CC[C@H](CC(=O)NCC4CC4)O[C@@H]2CO3)c1 | · | · | · | 13 | 1
COCCNC(=O)CSc1nc2ccc(N3CCOCC3)cc2c(=O)n1Cc1ccc(OC)cc1 | · | · | -13 | -17 | 78*
Nc1nc2c(ccc3ccccc32)s1 | · | -1 | 3 | · | ·
CCN(C(=O)COC(=O)c1cnc(C)cn1)C1CCCCC1 | 2 | · | -4 | 135* | -3
C=CCn1c(SCC(N)=O)nc2scc(-c3ccc(C)o3)c2c1=O | 26 | 48* | 21 | · | ·
O=C1Cc2ccccc2Sc2ccccc21 | 7 | · | -2 | -1 | -5
COc1cccc(NC(=O)c2ccc(CN3CCOCC3)cc2)c1 | · | 3 | -5 | -31 | 40
C[C@@H]1CN([C@@H](C)CO)C(=O)c2ccccc2-c2ccccc2CO[C@@H]1CN(C)C(=O)c1ccccc1 | · | · | · | -23 | -3
COc1ccc(C(=O)N/N=C/C(=O)c2ccccc2)cc1 | 78 | 32* | 3 | 19 | 62*
COc1ccc(CN(C)C[C@H]2OCCCC[C@@H](C)Oc3ccc(NC(=O)NC(C)C)cc3C(=O)N([C@@H](C)CO)C[C@H]2C)cc1 | · | · | · | 11 | -3
Cc1ccc(OCC(=O)O/N=C(\N)c2ccncc2)cc1C | 79 | 7 | 2 | 1 | 54*
Cc1nccn1C(c1ccccc1)c1ccccc1 | -4 | 35* | -1 | 2 | -6
O=C(C[C@H]1CC[C@H](NS(=O)(=O)c2ccc(F)cc2)[C@H](CO)O1)NC1CCC1 | · | · | · | -4 | -3
COC(=O)c1cn(Cc2ccc(C(F)(F)F)cc2)cc(F)c1=O | -4 | -1 | 7 | 103* | 4
Cc1n[nH]c(=S)n1/N=C/c1cccc(OCc2ccccc2)c1 | 13 | 1 | 7 | · | ·
COc1cccc(NC(=S)Nc2ccc(O)cc2)c1 | 28 | 5 | -3 | 4 | 22
O=C(N1CCOCC1)N1CCN(S(=O)(=O)N2CCOCC2)CC1 | -11 | 1 | 3 | 114* | 0
Cc1ccccc1-c1nc(-c2cccnc2)no1 | · | 48* | -9 | 10 | 9
CC(=O)c1c(C)nc(Nc2nc3ccccc3s2)nc1C | · | 38* | · | · | ·
SMILES | MITF act | Wnt bcat act | Rtt109 HAT inh | Statin myotox sup | esBAF inh
N#CCC(=O)Nc1ccc(C(=O)OCC(=O)NC(=O)Nc2ccc3c(c2)OCCO3)cc1 | 58 | 29 | -2 | -13 | 61*
CSc1ccccc1NC(=O)c1ccccc1N(C)S(C)(=O)=O | -13 | · | 3 | -1 | -7
O=C(NCC[C@H]1CC[C@H](NC(=O)c2cccnc2)[C@H](CO)O1)Nc1ccc(Cl)cc1 | · | · | · | -6 | 27
Cc1ccc(S(=O)(=O)N/N=C\C=C\c2ccccc2)cc1 | 9 | -1 | 51* | · | ·
c1ccc(CSc2nc3ccccc3[nH]2)cc1 | 111* | 68* | -5 | 0 | -29
CCOC(=O)C1CCN(C(=O)/C=C/c2ccccc2)CC1 | 18 | 45* | 27 | · | ·
CCCCCc1ccc(OCCCC[n+]2cccc(C)c2)c(CCCCC)c1 | -78 | -2 | 73* | -104 | -87
CCN(c1ccccc1)c1ncnc2c1cnn2-c1ccccc1 | · | 10 | -17 | -15 | 76*
C[C@@H]1CN([C@@H](C)CO)S(=O)(=O)c2ccc(C#Cc3ccccn3)cc2O[C@H]1CN(C)Cc1ccccc1 | · | · | · | -62 | 4
COc1cc2c(c(O)c1OC)C(=O)C(OC)CCC2 (stereo not given) | -3 | 0 | 5 | 89* | -5
CC=Cc1ccc2n(c1=O)C[C@H]1[C@H](CO)[C@@H](C(=O)NCC3CC3)[C@@H]2N1Cc1ccncc1 (mixture of isomers) | · | · | · | 7 | 1
CC1CCCC(C)N1CCCNC(=O)c1ccc2nc(N3CCOCC3)sc2c1 (stereo not given) | 4 | -1 | 8 | -11 | -2
COc1cc(/C=N/NC(=O)c2cc(C)oc2C)ccc1O | -17 | 1 | -5 | 0 | -2
Nc1ccc(S(=O)(=O)NN=CC=Cc2ccccc2[N+](=O)[O-])cc1 | -9 | -4 | 4 | -3 | 3
CCOC(=O)c1cc2c(=O)c3ccccc3oc2nc1C | 28 | 11 | -35 | -3 | 18
OC(c1ccc(F)c(F)c1)c1nc(-c2ccc3ccccc3c2)cs1 (stereo not given) | · | -3 | · | ? | 68*
CNC[C@@H]1Oc2ccc(NS(=O)(=O)c3ccc(F)cc3)cc2CC(=O)N([C@H](C)CO)C[C@H]1C | · | · | · | 4 | -10
COC(=O)C(NC(=O)c1ccccc1)=C(C)C | 1 | · | -6 | 94* | 1
C[C@@H]1CN([C@@H](C)CO)C(=O)c2ccccc2-c2ccccc2CO[C@H]1CN(C)CC1CC1 | · | · | · | · | -4
CCc1ccc(-c2ccc(C(=O)O)cc2)nc1 | 34 | 26 | -4 | -8 | 46*
COc1cccc(OCCSc2nc(N)cc(N)n2)c1 | · | · | 2 | 0 | 55*
COc1ccc(C(O)c2nc(-c3cnc4ccccc4c3)cs2)cc1 (stereo not given) | · | 2 | · | 12 | 49*
Cc1noc(C)c1NC(=O)Nc1ccc2c(c1)C(=O)N([C@H](C)CO)C[C@H](C)[C@@H](CN(C)C(=O)Nc1ccc(F)cc1)OCCCC[C@H](C)O2 | · | · | · | -7 | -2
CC(C)NC(=O)N(C)C[C@@H]1OCCCC[C@@H](C)Oc2ccc(NS(=O)(=O)c3ccc(F)cc3)cc2C(=O)N([C@@H](C)CO)C[C@H]1C | · | · | · | · | -2
CCC(=O)Nc1ccc2c(c1)OC[C@@H](C)N(Cc1nccs1)C[C@H](C)[C@H](OC)CN(C)C2=O | · | · | · | -2 | 0
COC(=O)[C@@H](C)NC(=O)c1ccc2oc(CCc3ccccc3)nc2c1 | · | 38* | -1 | -2 | 66*
COc1cc(C(=O)Nc2ccc(NC(=O)C3CC3)nc2)cc(OC)c1OC | 2 | 61* | -3 | -17 | -5
Cc1ccc2cc(NC(=O)c3cccc(F)c3)ccc2n1 | · | 50* | 1 | -8 | 16
C[C@@H]1CN([C@@H](C)CO)C(=O)c2cc(C#CCc3ccccc3)cnc2O[C@H]1CN(C)C(=O)C1CC1 | · | · | · | 13 | -2
COc1ccc(NC(=O)Nc2ccc(F)cc2F)cc1 | 92* | · | -2 | 11 | ?
